PubChem BioAssay (NCATS)
“And” between values parts separate entries of the source, which are not always exact repeats. Identical values can stand only once. Records with an inconclusive call do not appear. Unmarked numbers belong to inactive results. The call rests on the fitted dose curve; in most records, active means well fitted inhibition curve with a large enough effect; inconclusive means small, poorly fitted or top-dose-only effect; inactive means flat fitted curve, though single readings scatter. Where a SMILES comes first, the peptide text is derived from it. Bridges are numbered along the chain shown (N, C = ends). [ ]: non-standard residue; d: D form. The star is where a group is joined. X1 = CC[C@@H](C)[C@@H](N)C1=N[C@H](C(=O)*)CS1; d(aIle) = CC[C@H](C)[C@@H](N)C(=O)O; dOrn = NCCC[C@@H](N)C(=O)O
On the % scale 0 is the no-effect control and ±100 the full control effect.

The compounds below were run on KB-3-1 (assay: Cytotoxic Profiling of Annotated Libraries Using Quantitative High-Throughput Screening (AID 1296008; further: nearly all actives have a fitted effect of over 60% in size)). Details: Five cell lines viability, CellTiter-Glo ATP luminescence, 48-72 h; max response: stronger effect = lower value.
Procedure, shortened: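 Cytotoxicity was measured as CellTiter-Glo ATP luminescence, read after 10 min at room temperature. Compound treatment of the cells lasted 48 or 72 hr at 37 degrees Celsius in a qHTS format.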
For `CCC(C)[C@@H](N)C(=O)O` (some centres not stated), the max response was 1.62%. For `O=c1[nH]c(=O)n([C@H]2C[C@H](O)[C@@H](CO)O2)cc1/C=C/Br`, the max response was 1.96%. In the case of `Cc1cccc(C)c1NC(=O)C1CCCCN1C` (configuration not stated), the max response is reported as -1.09%. In the case of `CC1(C)C(\C=C/C=C\C=C/C=C2/N(CCCCS(=O)(=O)O)c3ccc4ccccc4c3C2(C)C)=[N+](CCCCS(=O)(=O)[O-])c2ccc3ccccc3c21`, the max response is reported as -6.53%. In the case of `CC(=NCc1ccccc1)c1ccccc1O`, the max response is reported as -11.4%. `CCCCC(CC)CCC(CC(C)C)OS(=O)(=O)O` (configuration not stated) was tested, and the max response was 11% and -8.89%. Compound `O=C(O)[C@@H]1C[C@H](CP(=O)(O)O)CCN1` has a max response of 23.4%. With `CC[C@@H](C)[C@@H](N)C1=N[C@H](C(=O)N[C@@H](CC(C)C)C(=O)N[C@@H](CCC(=O)O)C(=O)N[C@@H](C(=O)N[C@@H]2CCCCNC(=O)[C@@H](CC(N)=O)NC(=O)[C@@H](CC(=O)O)NC(=O)[C@@H](Cc3cnc[nH]3)NC(=O)[C@@H](Cc3ccccc3)NC(=O)[C@@H]([C@H](C)CC)NC(=O)[C@@H](CCCN)NC2=O)[C@@H](C)CC)CS1` (X1-LE[d(aIle)][dK][dOrn][dI][dF][dH][dD][dN]; lactam 4-C) the max response was 3.54% and -18.2%. `CC(=O)N[C@@H](C=O)[C@@H](O)[C@H](O)[C@H](O)CO` was tested, and the max response was 2.45%. For `COc1cc2c(cc1OC)[C@@H](Cc1cc(OC)c(OC)c(OC)c1)[N+](C)(CCCOC(=O)CC/C=C/CCC(=O)OCCC[N+]1(C)CCc3cc(OC)c(OC)cc3[C@H]1Cc1cc(OC)c(OC)c(OC)c1)CC2` (some centres not stated), the max response was -6.45% and -2.94%. For `CCCCCCCCCc1ccc(OCCOCCO)cc1`, the max response was -16.4%. For `CN1CCCC(CN2c3ccccc3Sc3ccccc32)C1` (configuration not stated), the max response was -10.2%. In the case of `OCC(O)CO`, the max response is reported as 0.712%. `C[C@H](CCC(=O)O)[C@H]1CC[C@H]2[C@@H]3CC[C@@H]4C[C@H](O)CC[C@]4(C)[C@H]3C[C@H](O)[C@]12C` showed a max response of -0.187%. `O=C(O)[C@H]1CN(C/C=C/P(=O)(O)O)CCN1` gave a max response of 9.65%. With `CO/N=C(\C(=O)N[C@@H]1C(=O)N2C(C(=O)[O-])=C(C[n+]3cccc4c3CCC4)CS[C@H]12)c1csc(N)n1` the max response was -1.98%. `CCCC(=O)O` gave a max response of 2.03%. In the case of `CSc1nc2cc(Oc3cccc(Cl)c3Cl)c(Cl)cc2[nH]1`, the max response is reported as -1.84%. `CCCOC(=O)c1ccccc1O` gave a max response of -1.94%. With `O=C(O)CCCC/C=C(\c1ccccc1)c1cccnc1` the max response was -9.78%. `OB(O)O` was tested, and the max response was -9%. `C=CCCCCCCCCC(=O)OC` gave a max response of 9.89%. `O=C(O)CCC/C=C\C[C@@H]1[C@@H](/C=C/[C@@H](O)COc2cccc(Cl)c2)[C@H](O)C[C@@H]1O` gave a max response of -2.7%. In the case of `Oc1cc(O)cc(O)c1`, the max response is reported as 3%. For `CN(C)C=Nc1c(I)cc(I)c(CCC(=O)O)c1I`, the max response was 0.601%. Work on `O=C(O)c1ccc(NC2OC[C@@H](O)[C@H](O)[C@H]2O)cc1` (some centres not stated) yielded a max response of -17.7%. `Cc1ccc(C(C)(C)c2ccc(C)cc2)cc1` gave a max response of -2.63%. For `CC(=O)Oc1cc(C(F)(F)F)ccc1C(=O)O`, the max response was 0.097%. `NC(=S)N=Nc1ccc(NN=C(N)N)cc1` gave a max response of -12.2%. With `O=C1c2c(O)cccc2[C@H]([C@@H]2O[C@H](CO)[C@@H](O)[C@H](O)[C@H]2O)c2cc(CO)cc(O)c21` the max response was 8.29%. `NCC[C@H](O)C(=O)N[C@@H]1C[C@H](N)[C@@H](O[C@H]2O[C@H](CN)[C@@H](O)[C@H](O)[C@H]2O)[C@H](O)[C@H]1O[C@H]1O[C@H](CO)[C@@H](O)[C@H](N)[C@H]1O` gave a max response of 3.67%. With `C=C1CC[C@H](O)CC1=C/C=C1\CCC[C@]2(C)[C@@H]([C@H](C)CC[C@@H](O)C(C)(C)O)CC[C@@H]12` the max response was 6.41%. With `CC(C)C1=CC2=CC[C@@H]3[C@](C)(CCC[C@@]3(C)C(=O)O)[C@H]2CC1` the max response was -11.9%. `CN(C)C(=O)CCSC(SCCC(=O)O)c1cccc(/C=C/c2ccc3ccc(Cl)cc3n2)c1` (configuration not stated) showed a max response of -15.2%. Compound `NC[C@H]1O[C@H](O[C@H]2[C@H](O)[C@@H](O[C@H]3O[C@H](CO)[C@@H](O)[C@H](N)[C@H]3O)[C@H](N)C[C@@H]2N)[C@H](O)[C@@H](O)[C@@H]1O` has a max response of 14.5%. In the case of `CC(C)CCC[C@@H](C)[C@H]1CC(=O)C2=C3CC[C@H]4C[C@@H](O)CC[C@]4(C)[C@H]3CC[C@@]21C`, the max response is reported as -6.65%. `CC1(C)S[C@@H]2[C@H](NC(=O)C3(N)CCCCC3)C(=O)N2[C@H]1C(=O)O` gave a max response of -2.76%.
